# According to the supplement of paper PMC12350171:
# Counter-ions that a name gives are not always drawn. Values without a mark were called inactive.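 The calls were made as follows: active = AUC significantly below DMSO controls by Student t-fit with adjusted P under 0.01; inactive = not significantly reduced.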
# System: Salmonella enterica typhimurium
# Experiment: growth AUC normalised to DMSO control (fraction of control); higher = less growth inhibition, active = hit call of the paper
# Conditions: 20 µM
# Method in brief: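 Hemin and NAD were added to the medium for Haemophilus parainfluenzae. All pathogens, after two anaerobic passages, were inoculated at a starting OD578 of 0.01 into pre-reduced mGAM plates with 20 μM compound and 1% DMSO under breathable seals, and OD578 was read hourly for 24 h in three biological replicates. AUC of each growth curve was obtained with the trapezoidal rule up to the exponential-to-stationary transition and normalised to DMSO controls from the same plate.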
row,Structure (SMILES),growth AUC normalised to DMSO control
1,O=P1(N(CCCl)CCCl)NCCCO1 (stereo not drawn) [Cyclophosphamide],1.02
2,CN1C[C@H](CNC(=O)OCc2ccccc2)C[C@@H]2c3cccc4c3c(cn4C)C[C@H]21 [Metergoline],0.979
3,O=[N+]([O-])O[C@H]1CO[C@H]2[C@@H]1OC[C@H]2O[N+](=O)[O-] [Isosorbide dinitrate],1.03
4,CCC(=O)O[C@@](Cc1ccccc1)(c1ccccc1)[C@@H](C)CN(C)C [Levopropoxyphene napsylate],0.999
5,CCCC[N+]1(C)[C@@H]2C[C@@H](OC(=O)[C@H](CO)c3ccccc3)C[C@H]1[C@@H]1O[C@@H]12 (stereo partly drawn) [N-Butylscopolammonium bromide],1
6,C[C@]12CC[C@H](O)C[C@H]1CC[C@@H]1[C@@H]2C[C@@H](O)[C@]2(C)[C@@H](C3=CC(=O)OC3)CC[C@]12O [Digoxigenin],1.03
7,OC(c1ccccc1)(c1ccccc1)C1CCNCC1 [Azacyclonol],0.999
8,CN1[C@@H]2C[C@@H](OC(=O)[C@H](CO)c3ccccc3)C[C@H]1[C@@H]1O[C@@H]12 [Scopolamine hydrochloride],1.03
